{"source": "paper PMC5540273", "about": "(PLoS ONE, 2017);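 note: kd values determined as follow-up on hits from a single-replicate KINOMEscan panel screen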", "key": {"MEK2": {"test_system": "T1, MEK2", "T1 construct": "gene MAP2K2"}, "MINK": {"test_system": "T2, MINK", "T2 construct": "gene MINK1"}}, "data": [{"smiles": "COc1cc2nccc(Nc3cccc(Oc4ccccc4)c3)c2cc1OC.Cl", "note": "[GW284543]", "values": [{"measurement": "Kd", "setting": "MEK2", "value": 270, "unit": "nM"}]}, {"smiles": "Cn1c(=O)c(F)c(Nc2ccc(I)cc2F)c2c(=O)n(OC[C@H](O)CO)cnc21", "values": [{"measurement": "Kd", "setting": "MEK2", "value": 200, "unit": "nM"}]}, {"smiles": "O=C(Nc1ccc2c(c1)OCO2)NC1CCN(c2ccnc(NCc3ccc(F)cc3)n2)CC1", "note": "[GSK1379859]", "values": [{"measurement": "Kd", "setting": "MELK", "value": "> 10000", "unit": "nM"}]}, {"smiles": "COc1ccc(CNC(=O)NC2CCN(c3ccnc(Nc4ccc(F)cc4)n3)C2)cc1", "note": "(centres unmarked) [GSK1379706]", "values": [{"measurement": "Kd", "setting": "MINK", "value": "> 10000", "unit": "nM"}]}, {"smiles": "Nc1nc(-c2ccccc2F)c(-c2ccnc3ccccc23)s1", "note": "[GW560459]", "values": [{"measurement": "Kd", "setting": "MINK", "value": 1700, "unit": "nM"}]}, {"smiles": "Cc1cccc(-c2nc(Nc3ccc4c(cnn4C)c3)c3ccccc3n2)n1", "note": "[GW876731]", "values": [{"measurement": "Kd", "setting": "MKNK1", "value": "> 10000", "unit": "nM"}]}, {"smiles": "Nc1n[nH]c2ncc(-c3ccccc3)cc12", "note": "[SB-517081]", "values": [{"measurement": "Kd", "setting": "MKNK2", "value": 260, "unit": "nM"}]}, {"smiles": "O=C(Nc1n[nH]c2nc(-c3ccccc3)c(Br)cc12)C1CC1", "note": "[SB-708998]", "values": [{"measurement": "Kd", "setting": "MST1R", "value": "> 10000", "unit": "nM"}]}, {"smiles": "COc1ccc(-c2cc3c(C)nc(N)nc3n([C@H]3CC[C@H](OCCO)CC3)c2=O)cn1", "values": [{"measurement": "Kd", "setting": "MTOR", "value": 3.3, "unit": "nM"}]}, {"smiles": "COc1ccc(-c2cc3c(C)nc(N)nc3n([C@H]3CC[C@H](O)CC3)c2=O)cn1", "values": [{"measurement": "Kd", "setting": "MTOR", "value": 4.8, "unit": "nM"}]}, {"smiles": "COc1cc2ncn(-c3cc(OCc4ccncc4)c(C(N)=O)s3)c2cc1OC", "note": "[GSK336313]", "values": [{"measurement": "Kd", "setting": "MUSK", "value": "> 10000", "unit": "nM"}]}]}
